PINK1 modulator: modulators of PINK1 expression; PINK1 immunofluorescence, high-content cytometry, 24 h; Potency, µM (doses to about 76.6 µM), without a hit: top-dose activation (PINK1 increase), usual class: activators; 0.2% of 410,000 active; AID 624263; active means well fitted activation curve with a large enough effect; inconclusive means small, poorly fitted or top-dose-only effect; cell line not stated here; further: potency means the concentration at half of the fitted maximal effect; % of control where 0% means no effect; nearly all actives have a fitted effect of over 65% in size
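Stable cell line treated 24 h with compounds at 5 concentrations (CCCP controls), then fixed and immunostained for PINK1 plus nuclear and cell stains; PINK1 immunofluorescence quantified by laser-scanning microplate cytometry.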
MmCpn inh: inhibitors of Methanococcus maripaludis chaperonin TRiC (MmCpn) | purified Mm-Cpn ATPase, ADP Transcreener TR-FRET | Potency, µM (titrated, usually from 76.9 µM), for inactives: top-dose activity, negative = inhibition, actives largely listed as inhibitors | 0.031% of 330,000 active; further: potency means the concentration at half of the fitted maximal effect; on the % scale 0 is the no-effect control and ±100 the full control effect; nearly all actives have a fitted effect of over 80% in size
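Measured: ADP formation by purified Mm-CPN. Conditions: 25 nM protein, 10 uM ATP, Tris pH 7.4 with Mg2+, K+ and DTT, 37°C for 30 min. Detection: Transcreener HTRF after 30 min at room temperature.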
12-LOX inh: ALOX12 (human) lipoxygenase inhibition | purified 12hLO, xylenol orange hydroperoxide absorbance | Potency, µM (highest dose often 108 µM), inactives show at the highest dose activity change, negative = inhibition, hits mostly inhibitors | 1.1% of 580,000 active | AID 1671190; further: potency means the concentration at half of the fitted maximal effect; on the % scale 0 is the no-effect control and ±100 the full control effect
Target sequence (P18054 whole entry, looked up): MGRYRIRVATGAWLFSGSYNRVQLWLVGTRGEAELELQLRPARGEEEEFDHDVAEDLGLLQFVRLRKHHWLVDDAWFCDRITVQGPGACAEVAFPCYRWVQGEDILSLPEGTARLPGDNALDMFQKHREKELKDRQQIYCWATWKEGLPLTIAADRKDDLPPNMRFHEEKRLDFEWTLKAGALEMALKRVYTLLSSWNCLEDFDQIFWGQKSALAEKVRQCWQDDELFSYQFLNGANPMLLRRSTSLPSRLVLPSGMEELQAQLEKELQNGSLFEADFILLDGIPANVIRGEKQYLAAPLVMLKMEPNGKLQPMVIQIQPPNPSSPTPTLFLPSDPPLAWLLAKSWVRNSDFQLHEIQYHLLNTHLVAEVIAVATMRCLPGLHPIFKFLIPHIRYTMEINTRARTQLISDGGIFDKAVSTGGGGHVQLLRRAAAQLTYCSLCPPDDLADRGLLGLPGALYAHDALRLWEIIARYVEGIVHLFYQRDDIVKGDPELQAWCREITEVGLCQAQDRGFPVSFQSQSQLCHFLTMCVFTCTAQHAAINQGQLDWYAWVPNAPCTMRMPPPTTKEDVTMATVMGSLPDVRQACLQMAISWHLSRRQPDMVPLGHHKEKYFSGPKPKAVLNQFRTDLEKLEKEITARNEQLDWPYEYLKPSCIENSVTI
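Hydroperoxide product was detected by ferrous iron/xylenol orange as the 573 to 405 nm absorbance ratio. Arachidonic acid at 40 uM (final) was turned over for 30 min at room temperature by 150 nM human 12hLO, pH 7.0 Hepes buffer, after 15 min compound preincubation.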
CCT modulator: cytosolic chaperonin activity modulation | purified chaperonin ATPase assay, HTRF ADP detection, 30 min | activity change, % (no concentration beside the values), hits read low | 0.3% of 360,000 active; in the data active means activity change below about -30%; further: on the % scale 0 is the no-effect control and ±100 the full control effect
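Enzyme 40 or 20 nM (batch-dependent) in Tris pH 7.4/KCl/MgCl2/DTT; cpd 76 uM single point; ATP 10 uM; 30 min 37 °C; Transcreener ADP HTRF detection, 30 min RT; ratio 665/615.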
p53 reactivation: restores transcriptional activity of mutant p53; H1299 p53-A138V BP100-luciferase reporter, luminescence, 24 h; 0.063% of 320,000 active; Potency, µM (doses to about 92.2 µM), without a hit: at the highest dose activity change, positive = activation, actives largely listed as activators; AID 504706; further: potency means the concentration at half of the fitted maximal effect; % of control where 0% means no effect; nearly all actives have a fitted effect of over 45% in size
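H1299 (p53-null), stable ts p53-A138V + BP100-Luc; 1000 cells/well, Opti-MEM/10% FBS; cpd 4 pt, 1:5; 24 h, 37 deg C, 5% CO2; detection reagent 10 min RT; luminescence.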
S-ASM inh: blocks human secretory acid sphingomyelinase. P17405. placental ASM, HMU-PC fluorogenic substrate, 60 min. Potency, µM (titrated, usually from 57.5 µM), without a hit: top-dose activity change, negative = inhibition, usual class: inhibitors. 0.006% of 340,000 active; further: potency means the concentration at half of the fitted maximal effect
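qHTS format. ASM enzyme prepared from human placenta hydrolyses the fluorogenic substrate HMU-PC0 (9 uM final) over 60 min at 37 °C after a 10 min compound preincubation.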
The depositor's hits bear a star; [ ] = remark or other dose. This is a sample that favours compounds with a hit; in the whole collection about 1.4% have one here. Unless noted, the call rests on the fitted dose curve; in most records, active means well fitted curve in the direction sought with a large enough effect; inconclusive means small, poorly fitted or top-dose-only effect, or another doubt; inactive means no such curve, though single readings can be large; an effect the other way counts as inactive or inconclusive.

For O=C(O)C1CCC(C(=O)O)CC1 (centres undefined) the results were 12-LOX inh -15%.
Screening COc1ccccc1NC(=O)C(Cc1ccc(Cl)cc1)c1nn[nH]n1 (centres undefined) returned PINK1 modulator 2%[38.3 µM], MmCpn inh 0%, 12-LOX inh 0%, CCT modulator 1, p53 reactivation -1% and S-ASM inh 8%.
Screening O=C(NC(=S)NCC1CCCO1)c1ccc(Cl)cc1 (centres undefined) returned PINK1 modulator 1%, MmCpn inh 0%, 12-LOX inh 40µM*, CCT modulator -2, p53 reactivation inconclusive and S-ASM inh 1%.
For Cc1c2c(=O)n(-c3ccc(Cl)cc3)[nH]c2cc(=O)n1Cc1ccc(F)cc1 the results were 12-LOX inh -13%.
Screening CCCCCNC(=O)C(c1ccc(-c2ccccc2)cc1)n1c(=O)c(-c2ccccc2)nc2ccccc21 (centres undefined) returned 12-LOX inh 1%.
CC(C)c1ccc(C(=O)O)s1 was read as 12-LOX inh -2%.
`Cc1ccc(C)c(NC(=O)c2ccccc2NS(=O)(=O)c2cc([N+](=O)[O-])ccc2C)c1` gave PINK1 modulator 8.9µM*, MmCpn inh 3%, 12-LOX inh 2%, CCT modulator -2, p53 reactivation 0% and S-ASM inh -1%.
Screening Cc1cc(N2C(=O)C(O)=C(C(=O)c3ccco3)C2c2cccc(O)c2)no1 (centres undefined) returned PINK1 modulator -1%, MmCpn inh -2%, 12-LOX inh inconclusive, CCT modulator 0, p53 reactivation 10% and S-ASM inh -3%.
For CC1(C)Cc2c(c(-c3ccco3)nc3sc4c(NCCCO)ncnc4c23)CO1 the results were PINK1 modulator 1%, MmCpn inh -1%, 12-LOX inh inconclusive, CCT modulator -42*, p53 reactivation -10% and S-ASM inh 50%.
For COC(=O)c1sc(-c2ccccc2)cc1NC(C)=O the results were PINK1 modulator 1%, MmCpn inh -12%, 12-LOX inh -9%, CCT modulator -2, p53 reactivation -1% and S-ASM inh 7%.
Screening Clc1ccccc1-c1nc(-n2ccnc2)c2ccccc2n1 returned PINK1 modulator 0% and 12-LOX inh 56µM*.
For O=C(O)c1ccc(NC(=O)c2cccc(N3C(=O)C4C5CCC(C5)C4C3=O)c2)cc1 (centres undefined) the results were PINK1 modulator -2%, MmCpn inh 0%, 12-LOX inh -7%, CCT modulator 0, p53 reactivation -10% and S-ASM inh 1%.
Screening Cc1cc(C(=O)Nc2nc(-c3ccccn3)cs2)ccc1[N+](=O)[O-] returned PINK1 modulator 3%, MmCpn inh -1%, 12-LOX inh -17%, CCT modulator 0, p53 reactivation 28% and S-ASM inh -5%.
CCCN1CC=C2C(C#N)=C(N)C(C#N)(C#N)C(c3cccc(OC)c3OC)C2C1 (centres undefined) was read as PINK1 modulator 10µM*, MmCpn inh -6%, 12-LOX inh 4%, CCT modulator 0, p53 reactivation -9% and S-ASM inh inactive.
`CC(C)(C)C(=O)OCC1CCC[N+]2(C)CCCCC12` (centres undefined) gave 12-LOX inh 28µM*.
CC(Sc1nc2ccccc2s1)C(=O)NC1(C#N)CCCCC1 (centres undefined) was read as 12-LOX inh 12%.
Cc1cc(NC(=NC2CC2)c2ccccc2)n(-c2ccccc2)n1 was read as PINK1 modulator 1%, MmCpn inh -2%, 12-LOX inh -2%, CCT modulator -1, p53 reactivation -3% and S-ASM inh 0%.
Screening CCN1c2cc(C(=O)Nc3ccccc3C)ccc2C(=O)N2CCCCCC21 (centres undefined) returned 12-LOX inh 33%.
Screening Cc1cccc2sc(NC(=O)C3CCN(S(=O)(=O)c4cc([N+](=O)[O-])ccc4Cl)CC3)nc12 returned PINK1 modulator 5%, MmCpn inh 1%, 12-LOX inh 40µM*, CCT modulator 1, p53 reactivation inconclusive and S-ASM inh -10%.
CCOc1nc2ccccc2nc1N1CCC(C(=O)NC(C)c2ccccc2)CC1 (centres undefined) was read as 12-LOX inh 24%.
Cc1ccc(-c2cc(C(=O)N3CCN(c4ccc(F)cc4)CC3)c3ccccc3n2)o1 was read as PINK1 modulator 0%, MmCpn inh 1%, 12-LOX inh 14µM*, CCT modulator -1, p53 reactivation 22% and S-ASM inh 169%.
Screening COc1ccc(Cl)cc1C(=O)NCc1ccc(-c2nc3ncccc3o2)cc1 returned 12-LOX inh 12%.
For Cc1noc(C)c1-c1cc2cc(C(C)C)oc2c(N(C)CCN(C)C)n1 the results were 12-LOX inh 9%[176 µM].
CCN(CC)CCNC(=O)c1ccc(NC(=O)Cc2cccc(C(F)(F)F)c2)cc1 was read as 12-LOX inh 45µM*.
CC(NC(=O)C1CCCC1)c1ccc(Cl)cc1Cl (centres undefined) was read as 12-LOX inh 38%.
C/C(=N\Nc1ccccc1Br)c1ccc(-c2ccccc2)cc1 was read as 12-LOX inh 0.71µM*.
For Cc1cc2nc3n(c(=O)c2n1CC(=O)Nc1ccc(Cl)cc1F)CCCC3 the results were 12-LOX inh 22µM*.
Screening CCOc1cc(CNc2ccc(N(C)C)cc2)cc(Br)c1OCC(=O)NC(C)(C)C returned PINK1 modulator 9%, MmCpn inh 25µM*, 12-LOX inh 0%, CCT modulator -4, p53 reactivation 19% and S-ASM inh 4%.
For CCCCC1CCC(C(=O)NNC(=O)c2ccc(Cl)cc2)CC1 (centres undefined) the results were 12-LOX inh 1%.
`Cc1cc(C)cc(C(=O)NCCn2cc(SCC(=O)N3CCOCC3)c3ccccc32)c1` gave PINK1 modulator -2%, MmCpn inh 2%, 12-LOX inh inconclusive, CCT modulator -32*, p53 reactivation -5% and S-ASM inh -1%.
COc1ccc(/C(O)=C2/C(=O)C(=O)N(CCCC(=O)O)C2c2ccc(OC)c(OC)c2)cc1 (centres undefined) was read as PINK1 modulator 0%, MmCpn inh 1%, 12-LOX inh inconclusive, CCT modulator -2, p53 reactivation -4% and S-ASM inh 0%.
For CCOc1cc(/C=C/C(=O)c2ccc(Cl)cc2)cc(Cl)c1O the results were 12-LOX inh 7.9µM*.
For Cc1c(C(=O)Nc2nonc2-c2ccc(F)cc2)oc2ccc(F)cc12 the results were PINK1 modulator 28µM*, MmCpn inh -2%, 12-LOX inh 6%, CCT modulator -3, p53 reactivation 19% and S-ASM inh -15%.
`Cc1ccc(C(=O)N/N=C/c2ccc(N3CCOCC3)cc2)c(C)c1` gave PINK1 modulator 2%, MmCpn inh -2%, 12-LOX inh 1%, CCT modulator 1, p53 reactivation 5% and S-ASM inh 31%.

Screening results as filed in PubChem BioAssay.
